The values that follow come from PubChem BioAssay AID2165 (The Scripps Research Institute Molecular Screening Center, 2009).

The structures appear in SMILES notation. A number with no mark means an inactive call. Activity calls are given as the source filed them. Cut-off read from the data, not from the text of the source: active = IC50 below about 9 µM; inactive = the rest.

In the assay the test system is Ba/F3 Cytotoxicity. Put plainly: JAK2V617F project follow-up: kinase, reporter, cytotoxicity – HEL and Ba/F3 cells, late-stage follow-up (AID 2165). The note with it: JAK2V617F panel: kinase, IRF1 reporter.
For the molecule `COc1cc(C=C(C#N)C(N)=O)cc(CSc2ccccc2)c1O`, the IC50 (commonly the concentration that inhibits the measured activity by half) is over 40 µM.
For the molecule `Cc1ccc(O)c(NC(=O)COc2ccc(Br)cc2)c1`, the IC50 was 2.43 µM (active).
Under `N#C/C(=C\c1ccc(O)c(O)c1)C(=O)NCCc1ccccc1` stands 0.3 µM (active).
In the case of `COc1cc2ncnc(N[C@H](C)c3ccccc3)c2cc1OC`, the IC50 is 3.19 µM (active).
Turning to `c1ccc(Nc2ncnc3ccccc23)cc1`, the IC50 is over 40 µM.
Under `COc1ccccc1OCC(=O)Nc1cc(C)ccc1O` stands 0.018 µM (active); under `C/C(=C\c1ccccc1F)C(=O)c1c(C)cc(C)[nH]c1=O`, over 40 µM.
Under `Clc1cccc(Nc2ncnc3ccccc23)c1` stands over 40 µM.
To `COc1cc2ncnc(Nc3ccc(F)c(F)c3)c2cc1OC` belongs over 40 µM; to `Cc1[nH]c(=O)c(C(=O)/C=C/c2ccccc2F)c2c1CCCC2`, 0.43 µM (active); to `Cc1[nH]c(=O)c(C(=O)/C=C/c2ccccc2)c2c1CCCC2`, 0.89 µM (active).
For `COc1cc2ncnc(Nc3cccc(Cl)c3)c2cc1OC`, the IC50 was over 40 µM.
Under `Cc1cccc(OCC(=O)Nc2cc(C)c(C)cc2O)c1` stands over 40 µM; under `COc1cc2ncnc(Nc3cccc(Br)c3)c2cc1OC`, over 40 µM.
Regarding `N#Cc1ccccc1NC(=O)COc1ccc2c(c1)OCO2`, the IC50 is over 40 µM.
Regarding `Cc1ccc(O)c(NC(=O)COc2ccc(I)cc2)c1`, the IC50 was 0.0269 µM (active).
Under `Cc1ccc(O)c(NC(=O)COc2cc(C)c(Cl)c(C)c2)c1` stands 6.17 µM (active); under `COc1cc(/C=C(\C#N)C(N)=O)cc(CSc2nc3ccccc3s2)c1O`, 7.61 µM (active).
As to `Cc1ccc(O)c(NC(=O)COc2ccccc2Cl)c1`, the IC50 is 0.0217 µM (active).
To `Cc1[nH]c(=O)c(C(=O)C=Cc2ccc(I)cc2)c2c1CCCC2` belongs over 40 µM; to `COc1cc2ncnc(Sc3ccc(Cl)cc3)c2cc1OC`, over 40 µM.
`Cc1[nH]c(=O)c(C(=O)C=Cc2ccc(C(C)C)cc2)c2c1CCCC2`: the IC50 is 2.74 µM (active).
Under `Cc1cccc(OCC(=O)Nc2cccc(O)c2)c1` stands over 40 µM; under `Cc1ccc(O)c(NC(=O)COc2cc(C)ccc2C)c1`, 1.36 µM (active).
To `Cc1cc(C)c(C(=O)/C=C/c2ccccc2F)c(=O)[nH]1` belongs 0.69 µM (active).
`CC(C)c1cc(C=C(C#N)C(=O)NCCCc2ccccc2)cc(C(C)C)c1O`: the IC50 was 4.29 µM (active).
To `CCc1cccc(Nc2ncnc3cc(OCCOC)c(OCCOC)cc23)c1` belongs over 40 µM; to `COc1cc2ncc(-c3ccccc3)nc2cc1OC`, over 40 µM.
On to `N#C/C(=C\c1ccc(O)c(O)c1)C(=O)NCCCCc1ccccc1`, for which the IC50 is 0.33 µM (active).
As for `COc1cc2ncnc(NC(C)C)c2cc1OC`, the IC50 was over 40 µM.
Under `Cc1ccc(O)c(NC(=O)COc2ccc(Cl)cc2)c1` stands 1.39 µM (active); under `C=CCNc1ncnc2cc(OC)c(OC)cc12`, over 40 µM.
To `Cc1[nH]c(=O)c(C(=O)C=Cc2ccc(Br)cc2)c2c1CCCC2` belongs 2.57 µM (active); to `Cc1cc2ncc(-c3ccc(O)c(O)c3)nc2cc1C`, 0.36 µM (active).
On to `Cc1ccc(O)c(NC(=O)COc2ccc(C3CCCCC3)cc2)c1`, for which the IC50 is 3.91 µM (active).
Under `Cc1[nH]c(=O)c(C(=O)C=Cc2ccc(Cl)cc2)c2c1CCCC2` stands 2.48 µM (active); under `COc1ccc(C)cc1NC(=O)Nc1ccc(Br)cn1`, over 40 µM; under `COc1cc2ncnc(Sc3ccc(C)cc3)c2cc1OC`, 3.68 µM (active).
